# Measured values taken from PubChem BioAssay (NCATS).
# A number with no mark means an inactive call. Records with an inconclusive call do not appear. Where a call stands in place of a potency, no number is given. Calls of active or inactive are those of the source. Calls follow the shape of the dose curve; as a rule, active = well fitted curve in the direction sought with a large enough effect; inconclusive = small, poorly fitted or top-dose-only effect, or another doubt; inactive = no such curve, though single readings can be large; an effect the other way counts as inactive or inconclusive.
# What was measured:
# [1] = qHTS assay for measurement of the activity of small molecule inhibitors on Zika virus induced Caspase-3 activity in human iPSC derived neural progenitor cells (hNPCs) (AID 1224857); also: nearly all actives have a fitted effect of over 65% in size
# Procedure, shortened: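 Cells were plated at 350 per well and grown 16 to 20 hours. Compound pretreatment lasted one hour, after which ZIKV (2 FFU/cell) was added for 6 hours. Percent inhibition was normalized between uninfected and infected controls.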
# [2] = qHTS assay for measurement of the activity of small molecule inhibitors on Zika virus induced Caspase-3 activity in human astrocytoma cells (AID 1224859)
# Procedure, shortened: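 Percent inhibition of virus-induced caspase-3/7 signal is calculated against uninfected and ZIKV-infected control cells. Cells are SNB-19, infected at 2 FFU/cell for 6 h after 1 h compound exposure.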
# [3] = P-glycoprotein substrates identified in KB-8-5-11 adenocarcinoma cell line, qHTS therapeutic library screen (AID 1346987); also: series mostly up to about 44 µM; nearly all actives have a fitted effect of over 65% in size
# Procedure, shortened: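 KB-8-5-11, a colchicine-selected P-gp-overexpressing KB-3-1 subline, was grown without colchicine for the assay. Cells were seeded at 500 cells/well, dosed in concentration-response and incubated 72 h at 37 degree C, 5% CO2. Viability was read by CellTiter-Glo luminescence.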
# [4] = NS1 protein of Zika virus - qHTS assay to identify small molecule inhibitors in human HEK 293 cells (AID 1347053); also: series mostly up to about 46 µM; nearly all actives have a fitted effect of over 55% in size
# Procedure, shortened: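 HEK 293; 20 h pre-culture, 37 C/5% CO2; cpd 1 h pre-infection; ZIKV MR766, MOI = 0.5, 24 h, 37 C; TR-FRET NS1 readout (two anti-NS1 Abs); norm. to no-virus vs infected.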
# [5] = qHTS of pediatric cancer cell lines to identify multiple opportunities for drug repurposing: Primary screen for TC32 cells (AID 1347089); also: nearly all actives have a fitted effect of over 60% in size
# Procedure, shortened: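 Luminescent ATP read-out (CellTiter-Glo) of metabolically active TC32 cells after 48 h exposure. Concentration-response curves came from 11-point (MIPE, 0.78 nM–46 µM) or 8-point (NPC, 0.59 nM–46 µM) primary titrations; follow-up used 11 points.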
# [6] = qHTS of pediatric cancer cell lines to identify multiple opportunities for drug repurposing: Primary screen for DAOY cells (AID 1347090); also: series mostly up to about 46 µM; nearly all actives have a fitted effect of over 55% in size
# Procedure, shortened: (§1)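 Viability measured as metabolically active cells via CellTiter-Glo luminescence following 48 hours of compound exposure, 11-point dilutions in confirmatory testing. 500-1,000 cells/well plated 5 hours before dosing; controls were DMSO and 2.3 µM bortezomib.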
# [7] = qHTS of pediatric cancer cell lines to identify multiple opportunities for drug repurposing: Primary screen for SJ-GBM2 cells (AID 1347091)
# Procedure, shortened: as §1
# [8] = qHTS of pediatric cancer cell lines to identify multiple opportunities for drug repurposing: Primary screen for A673 cells (AID 1347092); also: nearly all actives have a fitted effect of over 45% in size; also: potency is read from the fitted curve at half-maximal effect
# Procedure, shortened: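 Cell viability of A673 measured by CellTiter-Glo ATP luminescence after 48 hours compound exposure. Dilution series spanned 0.78 nM to 46 µM (MIPE, 11-point) or 0.59 nM to 46 µM (NPC, 8-point); bortezomib 2.3 uM positive control.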
# [9] = qHTS of pediatric cancer cell lines to identify multiple opportunities for drug repurposing: Primary screen for SK-N-MC cells (AID 1347093); also: potency is read from the fitted curve at half-maximal effect; as to activity change, negative = cytotoxic: series mostly up to about 46 µM
# Procedure, shortened: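 Metabolically active cells were quantified by ATP-dependent luminescence (CellTiter-Glo, 15 min at room temperature) following 48 h treatment. Cells had been plated at 500-1,000 per well and settled for 5 h beforehand.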
# [10] = qHTS of pediatric cancer cell lines to identify multiple opportunities for drug repurposing: Primary screen for BT-37 cells (AID 1347094); also: series mostly up to about 57 µM
# Procedure, shortened: (§2)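 Viability was measured as metabolically active cells after 48 hours of treatment, read by CellTiter-Glo luminescence. Compounds were tested at multiple final concentrations, giving concentration-response curves.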
# [11] = qHTS of pediatric cancer cell lines to identify multiple opportunities for drug repurposing: Primary screen for NB-EBc1 cells (AID 1347095)
# Procedure, shortened: as §2
# [12] = qHTS of pediatric cancer cell lines to identify multiple opportunities for drug repurposing: Primary screen for U-2 OS cells (AID 1347096); also: nearly all actives have a fitted effect of over 50% in size
# Procedure, shortened: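 Viability after 48 h compound treatment at 37C, 500-1,000 cells/well, read as ATP luminescence with CellTiter-Glo. Primary screens used 11-point (MIPE, 0.78 nM-46 µM) or 8-point (NPC, 0.59 nM-46 µM) final concentrations; follow-up screens used 11-point dilutions.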
# [13] = qHTS of pediatric cancer cell lines to identify multiple opportunities for drug repurposing: Primary screen for Saos-2 cells (AID 1347097); also: nearly all actives have a fitted effect of over 40% in size
# Procedure, shortened: as §2
smiles,measurement,setting,value
CC(C)=CCC/C(C)=C/CC/C(C)=C/CCC(=O)OC/C=C(\C)CCC=C(C)C,Potency,[1],inactive
same,outcome,[2],inactive
same,Potency,[3],inactive
same,Potency,[4],inactive
same,Potency,[5],inactive
same,Potency,[6],inactive
same,Potency,[7],inactive
same,Potency,[8],inactive
same,Potency,[9],inactive
same,Potency,[10],inactive
same,Potency,[11],inactive
same,Potency,[12],inactive
same,Potency,[13],inactive
C1N2CN3CN1CN(C2)C3,Potency,[1],inactive
same,outcome,[2],inactive
same,Potency,[3],inactive
same,Potency,[4],inactive
same,Potency,[5],inactive
same,Potency,[6],inactive
same,Potency,[7],inactive
same,Potency,[8],inactive
same,Potency,[10],inactive
same,Potency,[11],inactive
same,Potency,[12],inactive
same,Potency,[13],inactive
Nc1nnnn1-c1ccccc1,Potency,[1],inactive
same,outcome,[2],inactive
same,Potency,[3],inactive
same,Potency,[4],inactive
same,Potency,[5],inactive
same,Potency,[6],inactive
same,Potency,[7],inactive
same,Potency,[8],inactive
same,Potency,[10],inactive
same,Potency,[11],inactive
same,Potency,[12],inactive
same,Potency,[13],inactive
OCc1cccnc1,Potency,[1],inactive
same,outcome,[2],inactive
same,Potency,[3],inactive
same,Potency,[4],inactive
same,Potency,[6],inactive
same,Potency,[7],inactive
same,Potency,[8],inactive
same,Potency,[9],inactive
same,Potency,[10],inactive
same,Potency,[11],inactive
same,Potency,[12],inactive
same,Potency,[13],inactive
O=C(NO)c1ccccc1,Potency,[1],inactive
same,outcome,[2],inactive
same,Potency,[3],inactive
same,Potency,[4],inactive
same,Potency,[6],inactive
same,Potency,[12],inactive
CCCC(=O)c1cc(O)c(O)cc1O,Potency,[1],inactive
same,outcome,[2],inactive
same,Potency,[3],inactive
same,Potency,[4],inactive
same,Potency,[5],inactive
same,Potency,[6],inactive
same,Potency,[8],12.2 µM (active)
same,Potency,[12],inactive
CC(=O)N[C@@H](CCC(N)=O)C(=O)O,Potency,[1],inactive
same,outcome,[2],inactive
same,Potency,[3],inactive
same,Potency,[4],inactive
same,Potency,[5],inactive
same,Potency,[6],inactive
same,Potency,[7],inactive
same,Potency,[8],inactive
same,Potency,[10],inactive
same,Potency,[11],inactive
same,Potency,[12],inactive
same,Potency,[13],inactive
CC1CN(c2cc3c(cc2F)c(=O)c(C(=O)O)cn3-c2ccc(F)cc2F)CCN1 (stereo not drawn),"activity change, negative = inhibition",[1],-6.17% [at 4.53 µM]
same,"activity change, negative = inhibition",[2],-1.94% [at 4.53 µM]
same,Potency,[3],inactive
same,"activity change, negative = inhibition",[4],-15.5% [at 4.81 µM]
same,"activity change, negative = cytotoxic",[5],-4% [at 4.81 µM]
same,"activity change, negative = cytotoxic",[6],0.682% [at 4.84 µM]
same,"activity change, negative = cytotoxic",[7],78.3% [at 4.84 µM]
same,"activity change, negative = cytotoxic",[8],-9.43% [at 4.84 µM]
same,"activity change, negative = cytotoxic",[10],1.04% [at 6.03 µM]
same,"activity change, negative = cytotoxic",[11],50.8% [at 4.84 µM]
same,"activity change, negative = cytotoxic",[12],-4.99% [at 4.84 µM]
same,"activity change, negative = cytotoxic",[13],39.6% [at 4.84 µM]
CC1CC(=O)NN=C1c1ccc(NCC(C)(C)NCC(O)COc2cc(Cl)ccc2C#N)cc1 (stereo not drawn),Potency,[1],inactive
same,outcome,[2],inactive
same,Potency,[3],inactive
same,Potency,[4],inactive
same,Potency,[5],inactive
same,Potency,[6],inactive
same,Potency,[7],inactive
same,Potency,[8],inactive
same,Potency,[9],inactive
same,Potency,[11],inactive
same,Potency,[12],inactive
same,Potency,[13],inactive
COC(=O)c1c(Cl)c(Cl)c(C(=O)OC)c(Cl)c1Cl,Potency,[1],inactive
same,outcome,[2],inactive
same,Potency,[3],inactive
same,Potency,[5],inactive
same,Potency,[6],inactive
same,Potency,[7],inactive
same,Potency,[8],inactive
same,Potency,[9],inactive
same,Potency,[10],inactive
CCCCC(CC)COC(=O)c1ccccc1C(=O)O (stereo not drawn),Potency,[1],inactive
same,outcome,[2],inactive
same,Potency,[3],inactive
same,Potency,[4],inactive
same,Potency,[5],inactive
same,Potency,[6],inactive
same,Potency,[7],inactive
same,Potency,[8],inactive
same,Potency,[10],inactive
same,Potency,[12],inactive
same,Potency,[13],inactive
CC(=O)[C@H]1CC[C@H]2[C@@H]3C=CC4=CC(=O)CC[C@@]4(C)[C@@H]3CC[C@]12C,Potency,[1],inactive
same,outcome,[2],inactive
same,Potency,[3],inactive
same,Potency,[4],inactive
same,Potency,[5],inactive
same,Potency,[6],inactive
same,Potency,[7],inactive
same,Potency,[8],inactive
same,Potency,[10],inactive
same,Potency,[11],inactive
same,Potency,[12],inactive
same,Potency,[13],inactive
Cc1cc(C(C)(C)C)c(O)c(C(C)(C)C)c1,Potency,[1],inactive
same,outcome,[2],inactive
same,Potency,[3],inactive
same,Potency,[4],inactive
same,Potency,[6],inactive
same,Potency,[7],inactive
same,Potency,[8],inactive
same,Potency,[9],inactive
same,Potency,[10],inactive
same,Potency,[11],inactive
same,Potency,[12],inactive
same,Potency,[13],inactive
Cn1cc(S(C)=O)c(=O)c2ccc(F)cc21 (stereo not drawn),Potency,[1],inactive
same,outcome,[2],inactive
same,Potency,[3],inactive
same,Potency,[5],inactive
same,Potency,[6],inactive
same,Potency,[7],inactive
same,Potency,[8],inactive
same,Potency,[9],inactive
same,Potency,[10],inactive
same,Potency,[11],inactive
same,Potency,[12],inactive
same,Potency,[13],inactive
CO[C@@]1(NC(=O)CSC[C@@H](N)C(=O)O)C(=O)N2C(C(=O)O)=C(CSc3nnnn3C)CS[C@@H]21,Potency,[1],inactive
same,outcome,[2],inactive
same,Potency,[3],inactive
same,Potency,[4],inactive
same,Potency,[5],inactive
same,Potency,[6],inactive
same,Potency,[7],inactive
same,Potency,[8],inactive
same,Potency,[10],inactive
same,Potency,[11],inactive
same,Potency,[12],inactive
Cc1nc([N+](=O)[O-])cn1-c1ccc([N+](=O)[O-])cc1,Potency,[1],inactive
same,outcome,[2],inactive
same,Potency,[3],inactive
same,Potency,[4],inactive
same,Potency,[5],inactive
same,Potency,[6],inactive
same,Potency,[7],inactive
same,Potency,[8],inactive
same,Potency,[10],inactive
same,Potency,[11],inactive
same,Potency,[12],inactive
same,Potency,[13],inactive
N#C/C(=C1/SC[C@@H](c2ccc(Cl)cc2Cl)S1)n1ccnc1,Potency,[1],inactive
same,outcome,[2],inactive
same,Potency,[3],inactive
same,Potency,[4],inactive
same,Potency,[9],11.9 µM (active)
same,Potency,[12],inactive
C[C@H]1NCc2cc(-c3ccc4c(=O)c(C(=O)O)cn(C5CC5)c4c3OC(F)F)ccc21,Potency,[1],inactive
same,outcome,[2],inactive
same,Potency,[3],inactive
same,Potency,[4],inactive
same,Potency,[6],inactive
same,Potency,[7],inactive
same,Potency,[8],inactive
same,Potency,[9],inactive
same,Potency,[10],inactive
same,Potency,[12],inactive
same,Potency,[13],inactive
CC(=O)N(CC(O)CO)c1c(I)c(C(=O)NCCO)c(I)c(C(=O)NCC(O)CO)c1I (stereo not drawn),Potency,[1],inactive
same,outcome,[2],inactive
same,Potency,[3],inactive
same,Potency,[4],inactive
same,Potency,[5],inactive
same,Potency,[6],inactive
same,Potency,[7],inactive
same,Potency,[8],inactive
same,Potency,[9],inactive
same,Potency,[11],inactive
same,Potency,[12],inactive
same,Potency,[13],inactive
Brc1ccccc1-c1ccccc1,Potency,[1],inactive
same,outcome,[2],inactive
same,Potency,[3],inactive
same,Potency,[4],inactive
same,Potency,[6],inactive
same,Potency,[7],inactive
same,Potency,[8],inactive
same,Potency,[9],inactive
same,Potency,[10],inactive
same,Potency,[11],inactive
same,Potency,[12],inactive
same,Potency,[13],inactive
CC[N+](CC)(CC)CCOC(=O)C(C1CCCC1)C1CCCC1,Potency,[1],inactive
same,outcome,[2],inactive
same,Potency,[3],inactive
same,Potency,[4],inactive
same,Potency,[5],inactive
same,Potency,[6],inactive
same,Potency,[7],inactive
same,Potency,[10],inactive
same,Potency,[13],inactive
